# Data as given in the supplement of paper PMC6555819.
# Key:
# Assay in all cases: PBM binding z-score (relative to random genomic background probes); higher = stronger binding; sequences stand for … in GC…GCGATTGACAGCGTAGAATGAAGG
# [1] = test system: PPARg:RXRa DBDmut IVT, anti-RXR (DBD mutation: RXRa K156A/R161A, NR concentration 270 nM, RXRa partner concentration 90 nM)
# Method in brief: (§1)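 The probes on custom Agilent 4×180K protein-binding microarrays were double-stranded, with 34-nt variable regions bearing direct-repeat seeds, single-nucleotide variants, half-site ablations and random human genomic background sequences. Incubation lasted 1 h with ligand-free nuclear receptor dimers in PBS pH 7.4, 2% milk, 0.02% Triton X-100, 1 mM DTT, 0.2 mg/mL BSA and 0.4 mg/ml salmon testes DNA. Antibodies against each partner (one per run) detected bound dimers, and fluorescence scans were regression-normalized. Binding z-scores take the random background probes as reference.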
# [2] = test system: PPARg:RXRa IVT, anti-PPARg (NR concentration 270 nM, RXRa partner concentration 90 nM)
# Method in brief: as §1
# [3] = test system: PPARg DBDmut:RXRa IVT, anti-PPARg (DBD mutation: PPARg1 K132A/R137A, NR concentration 270 nM, RXRa partner concentration 90 nM)
# Method in brief: as §1
# [4] = test system: PPARg DBDmut IVT, anti-PPARg (DBD mutation: PPARg1 K132A/R137A, NR concentration 270 nM)
# Method in brief: as §1
# [5] = test system: PPARg homodimer (NR concentration 180 nM)
# Method in brief: as §1
# [6] = test system: PXR:RXRa (NR concentration 270 nM, RXRa partner concentration 90 nM)
# Method in brief: as §1
# [7] = test system: PXR homodimer (NR concentration 270 nM)
# Method in brief: as §1
# [8] = test system: RARa:RXR (NR concentration 270 nM, RXRa partner concentration 90 nM)
# Method in brief: as §1
# [9] = test system: RARa homodimer (NR concentration 270 nM)
# Method in brief: as §1
# [10] = test system: RARb:RXRa (NR concentration 270 nM, RXRa partner concentration 90 nM)
# Method in brief: as §1
Sequence,PBM binding z-score [1],PBM binding z-score [2],PBM binding z-score [3],PBM binding z-score [4],PBM binding z-score [5],PBM binding z-score [6],PBM binding z-score [7],PBM binding z-score [8],PBM binding z-score [9],PBM binding z-score [10]
CCTTACGGGTCACTCCACGTTATAGCATCGGAGT,2.55,3.09,0.675,0.232,2.03,2.39,0.155,3.01,0.911,3.44
CCTACTGGGCAACGAAAGGTCATTGATTCAGTGA,2.25,2.56,-0.412,0.102,3.81,5.18,1.89,5.49,2.52,3.96
TTACCAAGTTGAGCTGAGGTCGTTGATCCAACTC,-0.673,0.221,-0.252,-0.114,-0.328,3.88,0.614,1.76,-0.601,0.659
ACTATTAGTTGACTCAGGGCAACCGATACGACGC,0.402,0.739,1.01,1.08,0.52,0.329,0.569,0.544,0.791,0.893
CGTCCAAAGTCAAGGTCAGTGAAAGAGACTCGAA,0.62,0.874,-0.185,-0.414,2.49,2.05,1.01,2.47,0.742,3.62
GCTTGTAGATCAAGGTTAAGAAAGACTAAGCTAA,0.698,1.3,-0.233,0.273,0.452,0.314,-0.212,0.726,-0.0899,0.759
TCTCGGAGGACACGAAAGGTCATAGCTCGACATC,2.17,2.14,1.29,0.408,3.48,5.31,1.81,5.39,1.62,4.26
CCTTACGGATCACGAGGTTATAGCACGACGAGCG,0.221,0.106,-0.412,0.232,1.02,1.02,0.695,1.36,0.995,0.621
CCGACTGGCGCAGAAAGGTTACCATACCATCCGG,-0.18,-0.419,-0.533,-1.05,0.499,0.354,-0.51,1.14,-0.466,1.35
ACTAGCAGGCCAAGGGTCATTCAAGATTAGTCCG,0.965,3.72,0.143,-0.155,1.76,3.83,0.144,4.26,0.503,3.41
CCGACTCGGGCAGAAAGGTTACCATACCATCCGG,-0.0361,0.238,-1.52,-1.19,0.529,0.674,-0.293,1.33,-0.25,1.74
CCTAGCAGGCCTGGGTCACTCAAGCATTTCGCTT,0.171,0.217,-1.39,-1.28,0.279,0.53,-0.661,1.16,0.152,1.43
TCTTGTAGATCAAAGGTTAAGGAAGCCGAAGCCT,2.14,3.75,1.3,0.543,1.02,2.01,-0.532,2.9,0.593,2.11
GGAACGAGGGCATTCGATTTGATAGCATGGCGAT,3.33,2.39,0.437,-0.411,0.257,0.991,0.161,0.538,-0.351,1.96
CCGACTGGGGCATAAGGTTACCATCAGCCAGCCC,2.93,3.1,-0.916,-1.26,0.425,0.317,-0.375,1.06,-0.135,1.37
CCTTACGGATCACTGACAGGTTATAGCATTTGGA,0.71,-0.0645,0.405,0.544,0.811,0.356,0.678,0.397,1.14,0.471
GGAACGAGCGCAAGTTGATAGCAGAGTTTGATGG,-0.621,-0.838,-2.04,-1.98,-1.77,-0.63,-0.349,-1.15,-1.13,-0.612
TAGCCTACGTCATGCGGGCCAGTATAGTGTCGGC,-0.258,-0.361,-0.565,-0.82,-1.11,-0.921,-1.11,-0.886,-1.36,-0.527
CTACCAAGGTGAACAAGGTCGTTGAATACTATTC,2.52,2.79,0.336,0.338,0.802,2.75,2.05,2.46,0.109,2.03
TCTGGCAGGCCAGAGGGTCACTCAAGAGGTACGG,0.0912,0.182,-0.722,-0.915,0.353,1.59,-0.371,2,-0.717,2.31
TCATATAGGTAATACAGGCGAAAGTCGGCATCTA,3.6,2.22,1.28,0.916,0.655,0.46,0.00877,0.48,0.962,0.247
GCTAGCAGTCCATTTGGGTCACTCAATGACGGGC,0.379,1.16,-1.16,-1.53,0.032,0.67,0.689,0.82,-0.831,0.88
CGAACGAGGGCATGACTTGATAGCAAATGCCGAT,2.69,1.81,-0.27,-0.449,-0.43,0.219,-0.361,0.614,-0.682,2.01
CAAACTAGGTCAAGAGGTCACAGTCCGCTTCCCG,8.51,8.53,3.61,2.62,6.23,5.99,1.56,7.64,2.8,5.67

Sequence,PBM binding z-score [1],PBM binding z-score [2],PBM binding z-score [3],PBM binding z-score [4],PBM binding z-score [5],PBM binding z-score [6],PBM binding z-score [7],PBM binding z-score [8],PBM binding z-score [9],PBM binding z-score [10]
CAAACTAGGTCACGAAAGGTTAAAGTCGAATGAC,8.39,9.07,2.59,1.97,3.32,5.8,0.579,5.4,1.18,5.01
CTCGAAAGGTCGGTTGAGGTGAGTACACGGATAA,0.186,0.928,0.39,-0.276,0.988,3.2,0.172,2.11,-0.296,3.15
GGAACGAGGGCATTCAAGTTGATAGCATGGCGAT,2.92,2.13,-0.155,-0.574,-0.338,2.92,0.722,0.791,-0.689,1.9
ATAATGAGGTTAAGATCAGGGAAACAGAATACAT,3.08,3.32,1.83,1.92,1.15,1.31,0.654,2.22,0.709,2.22
CCTAGCAAGCCAGGGTCACTCAAGCATTTCGCTT,-0.127,0.222,-0.962,-1.46,0.888,2.78,0.054,3.42,-0.000742,2.41
GCTAGTTGGTCAGTAAAAGTTCACACACCGGTCG,0.674,0.916,-0.358,0.138,2.26,3.43,3.27,2.53,1.14,2.73
CCGACTGGGGCTTAAGGTTACCATAAGCCAGCCC,0.244,0.428,-1.39,-1.88,0.217,0.141,-0.395,1.08,-0.504,0.868
CAAACTAGGTCAAGGACAGTGAATCTCCGCACGC,8.06,8.33,5.83,2.41,2.39,1.42,0.22,2.41,1.49,4.06
ATCTCTAGGTAAGAGTCAGTTCAGTGAAGAACGC,1.76,1.41,0.489,0.902,1.16,0.741,1.13,0.349,1.11,0.454
TCTAGCAGGCCAGAGGGTCAGTCAAGAGGTACGG,0.768,0.496,-0.553,-1.25,0.21,0.465,-0.829,0.985,-0.753,1.77
GCGACTGGGGCATCAGCAGGTTATCATAACTTAA,3.69,3.13,-0.424,-0.757,0.000895,0.377,-0.554,0.458,-0.474,0.845
CTACCAAGGAGAACAAGGTCGTTGATTACTATTC,0.168,0.269,-0.0895,0.25,0.615,1.23,1.05,1.17,0.421,0.589
ACGGACAGGTGAGTGAAGGTAACTCAGCTGGACG,0.373,0.578,-0.111,-0.701,-0.338,-0.142,-0.376,0.477,-0.21,0.913
GCTAGCAGGCCATTTGGGTGACTCAATGACGGGC,1.46,0.949,-0.802,-0.751,-0.989,-0.366,-0.793,-0.229,-1.01,0.0482
CCTGCTAGGGCATGGTCAGCTAATCTACAGTATG,1.27,0.942,-0.789,-1.21,-0.604,-0.584,-0.686,-0.414,-0.802,1.43
TCTATTAGTTGATTAGGTCAACCGAAACAGCGGA,2.89,3.1,1.43,1.8,2.28,2.03,0.923,2.56,1.9,2.73
GTACCAAGGTGAATAGGTCGTCGATGAGTAGGCG,1.91,2.77,-0.404,-0.279,0.976,0.807,-0.119,1.9,0.0363,2.18
CAAACTAGGTCAAAGCTCAAAGTCGAGCCAACCA,8.73,8.57,5.63,0.922,1.88,1.33,0.241,2.86,0.284,3.84
CCTAGCACGCCAATCTGGGTCACTCAAGGCTTGA,3.75,4.76,-0.107,-0.39,0.751,0.751,-0.246,1.13,0.0845,1.06
TCAGACAGGTGAAGGTCACTCAGGTACGCAGTCG,3.07,2.84,0.351,0.266,2.38,4.02,0.556,3.78,0.971,4.01
GCATATAGGTAAGACAAGGTGAAAGTCCGATTGT,3.48,2.15,0.16,0.225,0.496,0.219,-0.205,1.44,-0.191,0.391
GCTGCTAGGTCAGGTTGGTCCGCTAACGGGTACG,2.43,2.33,-0.695,-0.237,0.526,0.421,-0.826,0.786,-0.467,3.27
CGTCAATGTTCAAGGTAACGTAACAGAAAGCAGC,-0.165,0.397,0.371,0.433,0.235,0.00739,-0.0049,-0.00308,0.0887,0.375
TCTCGGAGGACACGACGGTCAGAGCTTTCCAGAG,1.2,0.00965,-1.14,-0.952,-0.596,-0.328,-0.626,-0.317,-0.599,1.91
